Only some compounds are listed: those with a hit (about 2.3% of all), similar ones and a draw of the others.
FUS suppressor – qHTS for Suppressors of FUS Proteinopathy: Primary screen using FUS-linked yeast assay; AID 1347120, 2019; S. cerevisiae FUS-expressing, growth rescue, OD600, 24 h; Potency, µM (top dose mostly 76.6 µM), actives largely listed as activators; actives 0.24% (n = 390,000); also: nearly all actives have a fitted effect of over 55% in size
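FUS-expressing yeast, raffinose-pregrown, induced in 2% galactose minimal medium at OD 0.005; compounds in a dilution series, 24hr at 30C. Growth restoration read as absorbance at 600 nm. CP55940 positive control, DMSO negative.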
ELG1 repair inh – qHTS screen for small molecules that inhibit ELG1-dependent DNA repair in human embryonic kidney (HEK293T) cells expressing luciferase-tagged ELG1 | HEK293T ELG1-luciferase reporter, luminescence, 16 h; DNA damage induced by 5-fluorouridine | Potency, µM (series often up to 46.1 µM), usual class: inhibitors | actives 2.3% (n = 330,000); also: nearly all actives have a fitted effect of over 55% in size
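HEK293T cells expressing luciferase-tagged ELG1 (2,000/well) received 5-Fluorouridine plus compound or DMSO for 16 hr at 37 °C. Luciferase was read by ONE-Glo luminescence after 30 min at room temperature.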
TRPV1 potentiator – HTS Assay for Compounds that Act as Potentiators of the Vanilloid Receptor 1; actives 0.02% (n = 320,000); Transient receptor potential cation channel subfamily V member 1 (Homo sapiens), Q8NER1; AID 540277, 2011; potentiation, % at 8.33 µM; TRPV1-expressing cells, Fluo-8 calcium influx, capsaicin EC20 potentiation; in the data active = potentiation above about 80%; inconclusive = between about 30% and that limit
Target sequence (Q8NER1 whole entry, looked up): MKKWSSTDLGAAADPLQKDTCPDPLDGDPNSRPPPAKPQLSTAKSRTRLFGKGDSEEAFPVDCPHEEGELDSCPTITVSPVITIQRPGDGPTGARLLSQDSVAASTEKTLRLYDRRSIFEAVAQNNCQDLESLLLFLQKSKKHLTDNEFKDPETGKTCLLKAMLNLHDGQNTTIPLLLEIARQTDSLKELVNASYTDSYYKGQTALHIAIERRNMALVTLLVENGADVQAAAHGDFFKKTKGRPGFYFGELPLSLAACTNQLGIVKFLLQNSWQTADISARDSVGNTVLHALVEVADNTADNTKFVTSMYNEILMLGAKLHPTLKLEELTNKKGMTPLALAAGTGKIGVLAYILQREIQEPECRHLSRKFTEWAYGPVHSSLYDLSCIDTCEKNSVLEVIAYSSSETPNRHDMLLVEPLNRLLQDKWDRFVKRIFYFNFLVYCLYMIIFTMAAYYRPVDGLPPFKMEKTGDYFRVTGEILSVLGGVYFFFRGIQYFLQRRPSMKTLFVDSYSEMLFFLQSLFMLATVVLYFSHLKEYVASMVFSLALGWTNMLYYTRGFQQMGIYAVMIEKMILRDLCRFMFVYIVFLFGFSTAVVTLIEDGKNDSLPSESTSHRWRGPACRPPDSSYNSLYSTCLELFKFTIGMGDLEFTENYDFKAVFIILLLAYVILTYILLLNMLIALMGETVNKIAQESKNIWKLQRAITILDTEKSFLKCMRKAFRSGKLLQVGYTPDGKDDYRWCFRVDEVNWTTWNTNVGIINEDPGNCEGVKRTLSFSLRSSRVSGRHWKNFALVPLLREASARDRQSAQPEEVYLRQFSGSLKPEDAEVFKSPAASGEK
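TRPV1-expressing cells were cultured overnight at 35.5C and loaded with Fluo-8 calcium dye for 40 to 90 min at room temperature. After a 10 s baseline, compound was added and calcium influx was read kinetically for 3 min (ex 480/em 520 nm).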
Giardia kill – Small Molecules that selectively kill Giardia lamblia: qHTS; Giardia lamblia trophozoite viability; activity change, % at 7.66 µM, hits read low; actives 0.15% (n = 340,000); AID 540267, 2011; in the data active = activity change below about -80%; inconclusive = between about -30% and that limit;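 also: parasites exposed to compound for two days anaerobically before the ATP read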
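Compounds were tested on trophozoites seeded at 100 cells/well and held 48 hrs at 37 deg C anaerobically. An ATP-based luminescent kit measured the remaining live cells.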
TRPV1 agonist – HTS Assay for Compounds that Act as Agonists of the Vanilloid Receptor 1 | actives 0.19% (n = 320,000) | activation, % at 8.33 µM | Transient receptor potential cation channel subfamily V member 1 (Homo sapiens), Q8NER1 | TRPV1-expressing cells, Fluo-8 calcium influx, agonist mode; in the data active = activation above about 80%; inconclusive = between about 30% and that limit
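Cells expressing TRPV1 were dye-loaded with Fluo-8 and read kinetically: 10 s baseline, 3 min after compound (agonist portion), then 2 min after EC20 capsaicin (allosteric enhancer portion). Calcium-bound dye fluorescence at 480/520 nm.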
ELG1 FLuc counter – qHTS screen for small molecules that inhibit ELG1-dependent DNA repair: Hit Confirmation in Cell-Based Luciferin Assay; shares compounds with ELG1 repair inh; cell-free firefly luciferase luminescence counter-screen, ViewLux; Potency, µM (series often up to 46.1 µM), hits mostly inhibitors; actives 3% (n = 350)
ELG1 Luc conf – HTS assay for small molecules that inhibit ELG1-dependent DNA repair in human embryonic kidney (HEK293T) cells expressing luciferase-tagged ELG1: Hit Confirmation; HEK293T ELG1-luciferase levels, luminescence; cells co-treated with 5-fluorouridine; shares compounds with ELG1 repair inh; actives 68% (n = 670); Potency, µM (top dose mostly 46.1 µM), actives largely listed as inhibitors; also: nearly all actives have a fitted effect of over 55% in size
ELG1 MMS Luc – confirmation of human ELG1 repair inhibitors, MMS stimulated; shares compounds with ELG1 repair inh; HEK293T luciferase-tagged ELG1 level, MMS stimulated; Potency, µM (top dose mostly 46.1 µM), hits mostly inhibitors; actives 53% (n = 670); also: nearly all actives have a fitted effect of over 60% in size
ELG1 5-FU – qHTS screen for small molecules that inhibit ELG1-dependent DNA repair: Hit Confirmation with 5FU Viability. shares compounds with ELG1 repair inh. cell viability with 5-FU, ELG1-dependent repair. 670 tested, under 10 active. Potency, µM (titrated, usually from 46.1 µM), usual class: cytotoxic. AID 624250, 2012;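 also: ELG1-luc HEK293T cells cotreated with 5-fluorouridine at 10 µM final; viability measured 16 h after compound addition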
ELG1 MMS cell – qHTS screen for small molecules that inhibit ELG1-dependent DNA repair: Hit Confirmation with MMS Viability; Cell viability with MMS, ELG1-dependent DNA repair; actives 33% (n = 670); Potency, µM (doses to about 46.1 µM), hits mostly cytotoxic; shares compounds with ELG1 repair inh;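 also: ELG1-luc HEK293T cells co-treated with 10 µM MMS; viability read 16 h after compound addition; nearly all actives have a fitted effect of over 60% in size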
Cell viab unstim – qHTS screen for small molecules that inhibit ELG1-dependent DNA repair: Hit Confirmation with Unstimulated Viability Assay; cell viability counter-screen, unstimulated, luminescence; actives 8% (n = 900); Potency, µM (highest dose often 45.9 µM), most hits filed as cytotoxic; shares compounds with ELG1 repair inh;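 also: compound exposure lasted 16 hours before reading; nearly all actives have a fitted effect of over 55% in size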
FLuc enzyme – qHTS screen for small molecules that inhibit ELG1-dependent DNA repair: Hit Confirmation in Biochemical Luciferin Assay; shares compounds with ELG1 repair inh; purified firefly luciferase, luminescence counter-screen; Potency, µM (highest dose often 57.5 µM), usual class: inhibitors; actives 10% (n = 350); AID 624253, 2012
Of the large screens only hits and unclear results are named; the others gave an inactive call (follow-up assays come after a bar, where shown). Unless noted, calls follow the shape of the dose curve; as a rule, active = well fitted curve in the direction sought with a large enough effect; inconclusive = small, poorly fitted or top-dose-only effect, or another doubt; inactive = no such curve, though single readings can be large; an effect the other way counts as inactive or inconclusive.

COc1ccccc1/C=C/c1nc2ccccc2s1	none (no result: FUS suppressor, ELG1 repair inh, TRPV1 potentiator, Giardia kill, TRPV1 agonist) | Cell viab unstim inactive
N#C/C(C(=O)NCc1ccccc1)=C1/N=C(NC(=O)c2ccco2)c2ccccc21	none
O=C(OCC(=O)N1CCc2ccccc2C1)c1c(F)cccc1Cl	ELG1 repair inh inconclusive (no result: TRPV1 potentiator, TRPV1 agonist) | Cell viab unstim inactive
COc1ccc(-c2cc(C)no2)cc1S(=O)(=O)N1CCN(c2cccc(C)c2)C(C)C1 (stereo not drawn)	FUS suppressor inconclusive, ELG1 repair inh 3.3µM | ELG1 Luc conf 13µM | ELG1 MMS Luc 3.1µM | ELG1 5-FU inactive | ELG1 MMS cell 4µM | Cell viab unstim inconclusive
CCOC(=O)c1c(C)nc2sc3c(=O)n(-c4ccc(OC)cc4)cnc3c2c1-c1ccc(OC)cc1	none | ELG1 FLuc counter inactive | ELG1 Luc conf 1.26µM | ELG1 MMS Luc inactive | ELG1 5-FU inactive | ELG1 MMS cell inactive | Cell viab unstim inactive | FLuc enzyme inactive
COc1ccc(NC(=O)c2c(NC(=O)C(F)(F)F)sc3c2CCCCC3)cc1	none (no result: ELG1 repair inh, TRPV1 potentiator, Giardia kill, TRPV1 agonist)
COc1cc2c3cc1OCc1c(O)c(OC)cc4c1C(Cc1ccc(cc1)Oc1cc(ccc1O)CC3N(C)CC2)N(C)CC4 (stereo not drawn)	none (no result: FUS suppressor, ELG1 repair inh, TRPV1 potentiator, TRPV1 agonist)
COC(=O)C1C(=O)C=C(N2CCOCC2)CC1(C)C (stereo not drawn)	ELG1 repair inh 4.1µM, TRPV1 potentiator inconclusive | ELG1 Luc conf inactive | ELG1 MMS Luc inactive | ELG1 5-FU inactive | ELG1 MMS cell inactive | Cell viab unstim inactive
CCOC(=O)N1CCN(C(=O)CSCC(=O)Nc2nc(-c3ccc(-c4ccccc4)cc3)cs2)CC1	FUS suppressor inconclusive, ELG1 repair inh 10µM | ELG1 FLuc counter inactive | Cell viab unstim 16µM | FLuc enzyme inconclusive
CCc1ccccc1NC(=O)CNC(=O)c1ccc(OCc2cn3ccccc3n2)cc1	ELG1 repair inh inconclusive (no result: TRPV1 potentiator, TRPV1 agonist)
Cc1ccc(/C=C/C(=O)c2ccc([N+](=O)[O-])o2)cc1	ELG1 repair inh inconclusive, TRPV1 agonist inconclusive
COC(=O)N/N=C/c1ccc(-c2cccc(Cl)c2)o1	ELG1 repair inh inconclusive
CCC(Sc1nnc(C)n2c1cc1occc12)C(=O)Nc1ccccc1F (stereo not drawn)	none (no result: ELG1 repair inh, TRPV1 potentiator, Giardia kill, TRPV1 agonist)
COc1ccc(CCNC(=S)NC(=O)c2cc(OC)c(OC)c(OC)c2)cc1OC	ELG1 repair inh 1.8µM | ELG1 Luc conf 2.5µM | ELG1 MMS Luc inactive | ELG1 5-FU inconclusive | ELG1 MMS cell inactive | Cell viab unstim inconclusive
CCC(C)Cn1c(COc2ccc(OC)cc2)nc2ccccc21 (stereo not drawn)	none (no result: ELG1 repair inh, TRPV1 potentiator, Giardia kill, TRPV1 agonist)
Cc1cc(=O)oc2cc(NC(=O)C(C)Oc3ccc(F)cc3)ccc12 (stereo not drawn)	none
O=c1[nH]c(CN2CCN(c3ccc(O)cc3)CC2)nc2scc(-c3ccc(Cl)cc3)c12	FUS suppressor inconclusive, ELG1 repair inh inconclusive
CC1CCc2nc(-c3cc4ccc(O)cc4oc3=O)sc2C1 (stereo not drawn)	none (no result: FUS suppressor, ELG1 repair inh, TRPV1 potentiator, TRPV1 agonist) | ELG1 FLuc counter inactive | Cell viab unstim inactive | FLuc enzyme 0.184µM
O=C(NCCc1ccc(Cl)cc1)c1cc(-c2ccc(Cl)cc2)n[nH]1	none (no result: ELG1 repair inh, TRPV1 potentiator, Giardia kill, TRPV1 agonist)
Cc1ccc(-c2nc3ccccc3n3nnnc23)cc1	ELG1 repair inh inconclusive (no result: FUS suppressor) | ELG1 FLuc counter inactive | Cell viab unstim inactive | FLuc enzyme inconclusive
Cc1ccc(C(=O)NN=CC(=O)c2ccccc2)c(C)c1	ELG1 repair inh inconclusive (no result: TRPV1 potentiator, TRPV1 agonist) | Cell viab unstim inactive
COc1cccc2c1[C@H](/C=C/c1ccccc1)[C@@H]([C@H](O)COC(C)=O)OC2	none (no result: ELG1 repair inh, TRPV1 potentiator, Giardia kill, TRPV1 agonist)
CCCNc1nc2c(c(=O)n(C)c(=O)n2C)n1Cc1cccc(C)c1	ELG1 repair inh 1.3µM | ELG1 Luc conf inconclusive | ELG1 MMS Luc 6.28µM | ELG1 5-FU inactive | ELG1 MMS cell 7.91µM | Cell viab unstim inactive
Cc1ccc(-n2nc3c(=O)n(CC(=O)NCCc4ccccc4C)nc(C)c3c2C)cc1	ELG1 repair inh 3.7µM | ELG1 Luc conf inconclusive | ELG1 MMS Luc 10µM | ELG1 5-FU inactive | ELG1 MMS cell 10µM | Cell viab unstim inconclusive

Screens from PubChem.
